Screening data: PubChem BioAssay, Broad Institute
Many of the other results were omitted from the sample, so hits are more common in it than they were.
IDE exosite FP: exo-site inhibitors of human insulin-degrading enzyme; actives 6.3% (n = 17,000); P14735; z-score at 20 µM; purified IDE, FL-6b probe fluorescence polarization; hits give low values; AID 1259349;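 active = z-score of -3 or lower, meaning strong loss of probe binding signal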;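 also: His-tagged human IDE residues 42-1019 made in E. coli with 30 nM FL-6b probe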
An asterisk follows results filed as active.

`COc1ccccc1NC(=O)N1CC(=O)N2[C@H](C1)[C@H](c1ccc(-c3ccc(F)cc3)cc1)[C@@H]2CO` gave IDE exosite FP 2.2.
Screening CC(=O)N1CCCCN2[C@H](CO)[C@H](c3ccc(C#Cc4ccccc4F)cc3)[C@@H]2C1 returned IDE exosite FP -4.9*.
`CCCC#Cc1ccc([C@@H]2[C@@H](CO)N3CCCCN(Cc4cncnc4)C[C@H]23)cc1` gave IDE exosite FP 3.7.
`CN(C)C(=O)c1cc2c(c(-c3cccc(/C=C/c4ccccc4)c3)n1)[C@H](CCO)N([S@@](=O)C(C)(C)C)C2` gave IDE exosite FP -1.1.
For CO[C@H]1CN(C)C(=O)c2ccc(NC(=O)c3cccc(F)c3)cc2OC[C@@H](C)NC[C@@H]1C the results were IDE exosite FP 1.2.
For O=C(C1CC1)N1CC(=O)N2[C@@H](CO)[C@@H](c3ccc(C#CCc4ccccc4)cc3)[C@@H]2C1 the results were IDE exosite FP -3.3*.
For O=C(C[C@@H]1CC[C@@H]2[C@H](COC[C@H](O)CN2C(=O)c2cccnc2)O1)NCC1CC1 the results were IDE exosite FP -0.5.
Screening OC[C@@H]1[C@@H](c2ccc(/C=C/c3ccccc3)cc2)[C@@H]2CN(Cc3cncnc3)CCCCN12 returned IDE exosite FP -7.9*.
`CC(C)NC(=O)N1CCCCN2[C@H](CO)[C@@H](c3ccc(C#C[C@@H](C)O)cc3)[C@@H]2C1` gave IDE exosite FP 3.6.
CC(C)NC(=O)NCC[C@@H]1CC[C@@H](NS(=O)(=O)c2ccc(Oc3ccccc3)cc2)[C@@H](CO)O1 was read as IDE exosite FP 0.65.
NCC[C@@H]1CC[C@H](NC(=O)NC2CCCCC2)[C@H](CO)O1 was read as IDE exosite FP 0.3.
CC(C)C[C@@H]1COCn2nncc2CCCC(=O)N1 was read as IDE exosite FP 0.22.
Screening O=C(c1cccc(F)c1)N1CCCCN2[C@H](CO)[C@H](c3ccc(/C=C/c4ccccc4)cc3)[C@@H]2C1 returned IDE exosite FP -1.4.
For CN(C)C(=O)c1cccc(-c2ccccc2[C@H]2[C@@H](CO)N(C(=O)C3CCCCC3)[C@H]2C#N)c1 the results were IDE exosite FP 1.1.
O=C(c1ccc2c(c1)OCO2)N1CC(=O)N2[C@H](CO)[C@H](c3ccc(C#Cc4ccccc4)cc3)[C@@H]2C1 was read as IDE exosite FP -0.14.
OC[C@H]1[C@H](c2ccccc2)C2(CN(Cc3ccccc3F)C2)N1Cc1ccccc1F was read as IDE exosite FP 0.52.
Screening C[C@@H]1CCCCO[C@H](CN(C)C(=O)Cc2ccccc2)[C@H](C)CN([C@@H](C)CO)C(=O)c2cc(NS(C)(=O)=O)ccc2O1 returned IDE exosite FP 0.77.
CC[C@H]1C/C=C\C[C@H](CC)NC(=O)[C@H](C)CC(=O)N1 was read as IDE exosite FP 1.1.
Screening O=C(c1ccc(F)cc1)N(CC1CCC1)C[C@H]1N[C@@H](CO)[C@H]1c1ccccc1 returned IDE exosite FP 5.4.
For C/C=C/c1ccc([C@H]2[C@@H](C#N)N(C(=O)CN3CCOCC3)[C@H]2CO)cc1 the results were IDE exosite FP -1.5.
O=C(Nc1cc(F)ccc1F)N1CC(=O)N2[C@H](C1)[C@@H](c1ccc(/C=C/c3ccccc3)cc1)[C@@H]2CO was read as IDE exosite FP -1.5.
`O=S(=O)(c1ccccc1)N1CCCCN2[C@H](CO)[C@H](c3ccc(-c4ccccc4F)cc3)[C@@H]2C1` gave IDE exosite FP 0.92.
Screening CCCNC(=O)N1CC(=O)N2[C@H](CO)[C@H](c3ccc(-c4ccccc4)cc3)[C@@H]2C1 returned IDE exosite FP -2.2.
`O=C(NC1CCCC1)N1CC(=O)N2[C@H](CO)[C@H](c3ccc(-c4ccccc4)cc3)[C@@H]2C1` gave IDE exosite FP -5.7*.
Cc1cccc(-c2ccc([C@H]3[C@@H](CO)N4CCCCN(C(=O)NC(C)C)C[C@H]34)cc2)c1 was read as IDE exosite FP -13*.
CC(C)[C@H]1C(=O)N[C@H](c2cccc(Cl)c2)CC=CC[C@H](C)Oc2ccccc2C(=O)N1C (mixture of isomers) was read as IDE exosite FP -0.41.
CN(C)CC(=O)N1CCCCN2[C@H](CO)[C@H](c3ccc(/C=C/c4ccccc4)cc3)[C@@H]2C1 was read as IDE exosite FP -7.7*.
Screening COc1ccc(C#Cc2ccc([C@H]3[C@@H](CO)N4CCCCN(S(=O)(=O)c5ccccc5)C[C@@H]34)cc2)cc1 returned IDE exosite FP 2.3.
O=C(Cc1ccccn1)N1CC(=O)N2[C@H](CO)[C@@H](c3ccc(C#CC4CC4)cc3)[C@@H]2C1 was read as IDE exosite FP 0.65.
C[C@@H]1CCCCO[C@@H](CN(C)C(=O)Cc2ccccc2)[C@H](C)CN([C@@H](C)CO)C(=O)c2cc(NS(C)(=O)=O)ccc2O1 was read as IDE exosite FP 1.2.
O=C(CN1CCOCC1)N1CC(=O)N2[C@H](CO)[C@@H](c3ccc(-c4ccccc4)cc3)[C@H]2C1 was read as IDE exosite FP 3.1.
